Results on 39 compounds are retold here after PubChem BioAssay (NCI).

This is part of a sample that, as a whole, favours compounds with a hit. Of some 79,000 tested, about 15% had one in any assay. A number with no mark means an inactive call. Rule as the data show it: active = growth inhibition above about 70%; inactive = the rest.

The test is described as follows: NCI Yeast Anticancer Drug Screen. Data for the mec2-1 strain (AID 157). As to conditions: S. cerevisiae mec2-1 strain, at 3.7 µM, hits give high values. In a few lines:
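Using mec2-1 yeast: add compound, measure growth, express inhibition versus vehicle-treated cultures.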
On to `C/C(=N\NC(=S)SCc1ccccc1)c1ccccn1`, for which the growth inhibition is 51%.
For the compound `CC[C@@]1(O)C(=O)OCc2c1cc1n(c2=O)Cc2cc3c(N)cccc3nc2-1`, the growth inhibition is -1%.
On to `CN(C)c1ccc(Sc2ccc3nc(N)nc(N)c3c2)cc1`, for which the growth inhibition is -28%.
With `CC(=O)OCCOCNC(=S)N/N=C(\C)c1cnccn1` the figure was -17%; with `COc1ccc(C2c3cc4c(cc3OC(C)(O)C2C)OCO4)c(OC)c1` (centres undefined), 8%; with `COc1cc(C2SCC(=O)N2c2ccc(-c3ccc(-n4c(-c5ccccc5)nc5ccccc5c4=O)cc3)cc2)cc(OC)c1OC` (centres undefined), 0%.
With `COc1ccc(Br)c(C(=O)Sc2nnnn2-c2cccc(Cl)c2)c1` the figure was -9%; with `O=C(NNc1ccnc2cc(Cl)ccc12)/C(=C\c1ccccc1Cl)NC(=O)c1ccccc1`, -1%.
Then `CSC(=S)Nc1cccc(C)n1`, with -61%.
On to `O=C(/C=C\c1ccc(Cl)cc1Cl)c1cccs1`, for which the growth inhibition is -2%.
With `COc1ccc(-c2cn(-c3ccc(I)cc3)c3ncnc(N)c23)cc1` the figure was -4%; with `CN(C)c1ccc(C(C#N)=C(C#N)C#N)cc1`, 2%; with `COc1cc(/C=C2\CCc3ccccc3C2=O)cc(OC)c1OC`, 10%.
In the case of `CC(C)/C(Cl)=N\OC(=O)Nc1cccc(Cl)c1`, the growth inhibition was 0%.
With `CC1(C)[C@@H]2CC[C@]1(C)[C@H](OC(=O)CSC#N)C2` the figure was 8%; with `NNC(=O)CCc1ccc2ccc3ccccc3c2c1`, -1%; with `COc1ccc(/C(C)=N/OC(=O)c2c(-c3ccccc3Cl)noc2C)cc1CN1CCOCC1`, 2%.
As for `C=CC(C)(O)CCC1C(=C)C(O)CC2C(C)(C)CCCC12C` (centres undefined), the growth inhibition was 9%.
Then `S=C(Nc1ccc(Cl)c(Cl)c1)SCc1ccc2c(c1)OCO2`, with 6%; and `COc1cc(C2C3=C(COC3=O)Oc3cc4c(cc32)OCO4)ccc1O` (centres undefined), with -2%; and `S=C(Nc1ccc(Cl)cc1)SC1CCCCC1`, with 7%.
As for `Nc1nc(-c2cccnc2)cc(-c2cc(-c3cccnc3)nc(N)n2)n1`, the growth inhibition is 2%.
With `COC1=CC(=O)C2C(C1=O)C(c1ccc(Cl)cc1)[C@@H]2C` (some centres undefined) the figure was 49%.
Then `c1ccc(-c2nc3cccnc3s2)cc1`, with -1%.
Consider `O=[N+]([O-])c1cc(CCl)ccc1CCl`, for which the growth inhibition is 6%.
With `COc1ccc(/C=C2\SC(=S)N(/C=C/c3nc4ccccc4[nH]c3=O)C2=O)cc1OC` the figure was 5%; with `CCCN(CCC)CC(O)c1cc(-c2ccc(Cl)cc2)nc2c(C)c(Cl)ccc12` (centres undefined), -8%; with `O=C(Nc1ccccc1)OCCc1ccc(Cl)c(Cl)c1`, -4%.
As for `CC(O)C(O)C(O)C(/C=N\Nc1ccccc1)=N/Nc1ccccc1` (centres undefined), the growth inhibition was 1%.
Then `C#CCCCc1ccccc1`, with -12%.
In the case of `CC(=O)Cc1ccc[cH-]1.[Fe+2].c1cc[cH-]c1`, the growth inhibition is -5%.
Then `Cc1cc(I)ccc1N`, with 4%; and `FC(F)(F)c1cc(NC(=S)N2c3ccccc3-n3cccc3C2c2cccnc2)cc(C(F)(F)F)c1` (centres undefined), with -4%.
With `CC(C)(CN1CCCCC1)C(=O)CC(SCCS(=O)(=O)O)c1ccc(Br)cc1` (centres undefined), the growth inhibition is 6%.
With `C[Si](C)(C)CNC(=O)OCc1ccccc1` the figure was -3%.
With `CC(C(=O)N1C(=O)N(C(=O)[C@H](C)C(O)c2ccccc2)[C@H](c2ccccc2)[C@H]1c1ccccc1)[C@@H](O)c1ccccc1` (some centres undefined) the figure was -1%; with `Oc1cccc2c(Cl)ccnc12`, 63%; with `O=C1C=CC(=C(c2ccccc2)c2ccccc2)c2ccccc21`, -1%.
With `S=C(S)NN1CCOCC1` the figure was 60%.
